Laboratory results taken from PubChem BioAssay (EPA / NIEHS).
Activity calls are given as the source filed them. How the source made its calls: active means hit-call score of the fitted dose curve at least 0.9, where 1 is the maximum; inactive means score below 0.9.

assay: ATG_M_61_CIS: Attagene CIS-FACTORIAL HepG2 Assay for M61 Transcription Factor (Internal Marker) (AID 2282937); details: HepG2 Attagene CIS-FACTORIAL M61 internal marker reporter; actives raise or lower the signal
Experimental: ATG_CIS is a cell-based, multiplexed-readout assay that uses HepG2, a human liver cell line, with measurements taken at 24 hours after chemical dosing in a 24-well plate.ATG_M_61_CIS is one of 52 assay component(s) measured or calculated from the ATG_CIS assay. It is designed to make measurements of mRNA induction, a form of inducible reporter, as detected with fluorescence intensity signals by Reverse transcription polymerase chain reaction (RT-PCR) and Capillary electrophoresis technology.Data from the assay component ATG_M_61_CIS was analyzed into 1 assay endpoint. This assay endpoint, ATG_M_61_CIS, was analyzed with bidirectional fitting relative to DMSO as the negative control and baseline of activity. Using a type of inducible reporter, measures of mRNA for gain or loss-of-signal activity can be used to understand the background control at the transcription factor-level as they relate to the gene . Furthermore, this assay endpoint can be referred to as a secondary readout, because this assay has produced multiple assay endpoints where this one serves a background control function. To generalize the intended target to other relatable targets, this assay endpoint is annotated to the background measurement intended target family, where the subfamily is internal marker.
Human liver HepG2 cells are transiently transfected with multiple reporter transcription units (MRTUs) in 6-well plates using FuGene 6 reagent (Roche; 3 ml FuGene/1 mg DNA). The MRTU constructs are regulated by a cis-regulating element (promoter). […] A major difference between the CIS and TRANS system is that in CIS activities of endogenous TFs are measured, whereas the TRANS assay evaluates changes in activities of exogenous, chimeric NR-Gal4 proteins. […] At the end of 24 hour incubation, total RNA was isolated using TriZol reagent (Invitrogen). The isolated RNA is then reverse-transcribed using oligo(dT) primer and Mo-MLV reverse transcriptase (Invitrogen) with DNAse I (Ambion) treatment for 30 min. The one-tenth of the produced cDNA was amplified by PCR using Taq DNA polymerase (Invitrogen) and two reporter sequence-specific primers. The PCR products were fluorescently labeled by primer extension with 6-arboxyfluorescein (6-FAM) 5'-labeled reporter sequence-specific primer (2 min at 95 C, 20 s at 68 C and 10 min at 72 C) and these products were digested with 5U of HpaI (New England Biolabs) for 2h at 37 C. The fragments were purified using Qiaquick PCR columns (Qiagen), analyzed on an ABI 3130xL genetic analyzer (Applied Biosystems) with peak positions identified by using a set of X-rhodamine (ROX)-labeled MapMarker1000 molecular weight standards (BioVentures). The raw capillary electrophoresis data was processed using Attagraph software (Attagene).

Row | SMILES | outcome
1 | O=S(=O)(c1ccccc1)c1ccccc1 | inactive
2 | CN(C)CCC#N | inactive
3 | C=CCO | inactive
4 | O=C(NCNC(=O)NC1C(=O)NC(=O)N1CO)NC1C(=O)NC(=O)N1CO (stereo not given) | inactive
5 | COc1cc(OC)nc(Oc2cccc(Oc3nc(OC)cc(OC)n3)c2C(=O)O)n1 | inactive
6 | CCCCCCC1CCOC1=O (stereo not given) | inactive
7 | CCC1CCC(=O)O1 (stereo not given) | inactive
8 | CC(C)c1ccc(O)cc1 | inactive
9 | c1ccc2c(c1)CCCC2 | inactive
10 | C=CC(=O)OCCO | inactive
11 | O=P(O)(Oc1ccccc1)Oc1ccccc1 | inactive
12 | C[C@]12CC[C@H](O)C[C@H]1CC[C@@H]1[C@@H]2C[C@@H](O)[C@]2(C)[C@@H](C3=CC(=O)OC3)CC[C@]12O | inactive
13 | C#CC1(O)CCCCC1 | inactive
14 | O=C1Nc2ccc(Cl)cc2C(c2ccccc2)=NC1O (stereo not given) | inactive
15 | CC(C)[C@@H](C(=O)O[C@@H](C#N)c1cccc(Oc2ccccc2)c1)c1ccc(Cl)cc1 | inactive
16 | CCC(=O)c1ccc(Cl)cc1 | inactive
17 | C=COCCCl | inactive
18 | Cc1cc(C)c(C2=C(OC(=O)CC(C)(C)C)C3(CCCC3)OC2=O)c(C)c1 | inactive
19 | CC(C)(C)C(O)C(Oc1ccc(-c2ccccc2)cc1)n1cncn1 (stereo not given) | inactive
20 | O=C1C=CC(=O)C=C1 | inactive

Row | SMILES | outcome
21 | CNC(=O)Oc1cc(C)c(SC)c(C)c1 | inactive
22 | CCCCCc1cc(O)cc(O)c1 | inactive
23 | CN(C)N | inactive
24 | ClCCCCCCCl | inactive
25 | Cc1ccc(OP(=O)(Oc2ccc(C)cc2)Oc2ccc(C)cc2)cc1 (tested in a mixture with another compound) | inactive
26 | COC(=O)c1ccccc1S(=O)(=O)NC(=O)Nc1nc(C)cc(C)n1 | inactive
27 | O=C(O)C(Br)Br | inactive
28 | C=CCN(CC=C)C(=O)C(Cl)Cl | inactive
29 | O=[N+]([O-])c1ccc(Cl)cc1 | inactive
30 | CCCCNP(N)(N)=S | inactive
31 | CSc1nc(N=[N+]=[N-])nc(NC(C)C)n1 | inactive
32 | Nc1ccc(Cl)c(Cl)c1 | inactive
33 | CN1C[C@H](C(=O)N[C@]2(C)O[C@@]3(O)[C@@H]4CCCN4C(=O)[C@H](Cc4ccccc4)N3C2=O)C=C2c3cccc4[nH]cc(c34)C[C@H]21 | inactive
34 | Nc1ccc(-c2ccc(N)c(N)c2)cc1N | inactive
35 | C=Cc1cccc(CCl)c1 | inactive
36 | CCC(C)(C)O | inactive
37 | CCc1cccc(C)c1N(C(=O)CCl)[C@@H](C)COC | inactive
38 | [N-]=[N+]=CC(=O)OC[C@H](N)C(=O)O | inactive
39 | O=[N+]([O-])O | inactive
40 | CC(C)COP(=O)(OCC(C)C)OCC(C)C | inactive
